Where two headings read alike, the source gives them in different places.
What was measured:
YES = system: T1, YES; settings: concentration: 1 μM, replicates: in singlicate; n = 1
T1 construct: gene YES1

YSK1 = system: T2, YSK1; settings: concentration: 1 μM, replicates: in singlicate; n = 1
T2 construct: gene STK25

YSK4 = system: T3, YSK4; settings: concentration: 1 μM, replicates: in singlicate; n = 1
T3 construct: gene MAP3K19

ZAK = settings: concentration: 1 μM, replicates: in singlicate; n = 1
ZAP70 = settings: concentration: 1 μM, replicates: in singlicate; n = 1
p38-alpha = system: T4, p38-alpha; settings: n = 1
T4 construct: gene MAPK14

p38-beta = system: T5, p38-beta; settings: concentration: 1 μM, replicates: in singlicate; n = 1
T5 construct: gene MAPK11

p38-delta = settings: concentration: 1 μM, replicates: in singlicate; n = 1
p38-gamma = system: T6, p38-gamma; settings: concentration: 1 μM, replicates: in singlicate; n = 1
T6 construct: gene MAPK12

[1] = concentration: 1 μM, replicates: in singlicate
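Further: KINOMEscan kinase panel screen.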

| SMILES | %Inh (YES) | %Inh (YSK1) | %Inh (YSK4) | %Inh (ZAK) | %Inh (ZAP70) | %Inh (p38-alpha; 1 µM) | %Inh (p38-beta) | %Inh (p38-delta) | %Inh (p38-gamma) | %Inh (p38-alpha; [1]) |
| --- | --- | --- | --- | --- | --- | --- | --- | --- | --- | --- |
| COc1ccccc1CNC(=O)c1cc(C(=O)c2ccccc2C)c[nH]1 [GSK364507] | 16% | 0% | 28% | 24% | 13% | 93.3% | 0% | 39% | 0% | – |
| COc1cc(Nc2nccc(N3CCC(NC(=O)Nc4cc(C)ccc4C)C3)n2)cc(OC)c1OC (stereo not drawn) [GSK1379762] | 10% | 0% | 27% | 3% | 0% | – | 0% | 32% | 24% | 0% |
| COc1ccc2nc(-c3cccc(C)n3)nc(Nc3ccncc3)c2c1 [GSK204919] | 13% | 0% | 13% | 0% | 0% | – | 0% | 12% | 0% | 58% |
| Cc1cccc(-c2nc(-c3ccc(S(C)(=O)=O)cc3)sc2-c2ccnc(NCCc3ccccc3)c2)c1 | 0% | 11% | 0% | 29% | 9% | – | 40% | 12% | 16% | 82% |
| Cc1cccc(-c2nc(Nc3ccncc3)c3ccccc3n2)n1 [GW855857] | 0% | 0% | 0% | 4% | 0% | – | 1% | 0% | 24% | 16% |
| O=c1cc(N2CCOCC2)nc2n(Cc3cccc(Cl)c3Cl)ccn12 [GSK2286295] | 14% | 8% | 23% | 6% | 0% | – | 0% | 40% | 27% | 0% |
| Cc1cccc(-c2cc(Nc3ccncc3)c3ccccc3n2)n1 [GSK223675] | 0% | 8% | 13% | 82% | 0% | – | 0% | 42% | 22% | 12% |
| Cc1cccc(-c2nc(Nc3cccc(C(N)=O)c3)c3ccccc3n2)n1 [GW876019] | 19% | 12% | 0% | 0% | 0% | – | 34% | 16% | 58% | 0% |
| Cc1ccc(-c2cc(-c3c[nH]nc3-c3ccccn3)ccn2)cc1 [GW684088] | 17% | 10% | 2% | 0% | 10% | – | 0% | 25% | 11% | 56% |
| Cc1cccc(-c2nc(Nc3ccc4[nH]ncc4c3)c3ccccc3n2)n1 [GW857175] | 13% | 0% | 19% | 0% | 31% | – | 32% | 0% | 50% | 0% |
| O=S(=O)(c1ccc(-c2ccnc3[nH]ccc23)cc1)N1CCCC1 [GSK846226] | 8% | 21% | 63% | 0% | 0% | – | 0% | 11% | 6% | 6% |
| O=C(Nc1n[nH]c2nc(-c3nccs3)c(Br)cc12)C1CC1 [SB-742251] | 16% | 9% | 95.4% | 7% | 0% | – | 0% | 20% | 0% | 0% |
| COc1cccc(NC(=O)NC2CCN(c3ccnc(Nc4ccc(F)cc4)n3)C2)c1 (stereo not drawn) [GSK1379721] | 0% | 10% | 3% | 42% | 0% | – | 0% | 35% | 2% | 4% |
| COc1cc2ncn(-c3cc(OCC4CCCO4)c(C(N)=O)s3)c2cc1OC (stereo not drawn) [GSK204607] | 12% | 22% | 53% | 6% | 0% | – | 0% | 37% | 0% | 0% |
| Cn1cncc1-c1ccc2ncnc(Nc3ccc(OCc4ccccc4)cc3)c2c1 [GW320571] | 26% | 0% | 1% | 17% | 0% | – | 2% | 21% | 0% | 0% |
| Nc1ncnc2[nH]c(-c3ccccc3)nc12 [AH5015] | 18% | 0% | 94.4% | 33% | 0% | – | 0% | 6% | 0% | 0% |
| O=C(Nc1ccccc1)Nc1cccc(Oc2ccc3nccn3n2)c1 | 0% | 0% | 87% | 35% | 0% | – | 0% | 0% | 19% | 0% |
| COc1ccccc1-c1ccc2c(NC(=O)C3CC3)n[nH]c2n1 [SB-711239] | 0% | 0% | 0% | 0% | 13% | – | 9% | 6% | 2% | 26% |

| SMILES | %Inh (YES) | %Inh (YSK1) | %Inh (YSK4) | %Inh (ZAK) | %Inh (ZAP70) | %Inh (p38-alpha; 1 µM) | %Inh (p38-beta) | %Inh (p38-delta) | %Inh (p38-gamma) | %Inh (p38-alpha; [1]) |
| --- | --- | --- | --- | --- | --- | --- | --- | --- | --- | --- |
| Cn1ccc2ncnc(Oc3ccc(Nc4nc5ccccc5[nH]4)cc3)c21 | 0% | 0% | 14% | 0% | 0% | – | 0% | 16% | 0% | 5% |
| O=C(Nc1n[nH]c2nc(-c3nccs3)c(Br)cc12)C1CCCC1 [SB-742609] | 10% | 5% | 62% | 9% | 0% | – | 0% | 47% | 0% | 0% |
| Cc1c(O)cccc1Nc1ccnc2ccc(C(F)(F)F)cc12.Cl [GW466413] | 20% | 0% | 11% | 1% | 0% | – | 0% | 24% | 0% | 0% |
| Cc1ccc(NC(=O)Nc2cc(C(C)(C)C)nn2-c2ccccc2)cc1 [GSK1014915] | 9% | 0% | 19% | 26% | 0% | – | 87% | 54% | 50% | 99.7% |
| COc1ccc(Nc2nccc(-c3cccc(NC(=O)c4cc5cc(F)ccc5[nH]4)c3)n2)cc1 [GSK1229782] | 29% | 31% | 79% | 22% | 0% | – | 0% | 45% | 48% | 27% |
| CCn1c(-c2ccccn2)nc2cnccc21 [SB-736398] | 3% | 100% | 44% | 5% | 6% | – | 0% | 23% | 0% | 0% |
| O=C(O)COc1ncnc2cc(-c3ccc4[nH]ncc4c3)sc12 | 0% | 0% | 83% | 6% | 14% | – | 16% | 32% | 21% | 20% |
| Cl.c1ccc(-c2n[nH]cc2-c2ccnc(-c3ccc(CN4CCOCC4)cc3)c2)nc1 [GW776245] | 0% | 0% | 0% | 13% | 0% | – | 23% | 7% | 55% | 17% |
| Cc1csc(-c2nc(Nc3ccncc3)c3ccccc3n2)n1 [GW869640] | 0% | 0% | 38% | 17% | 18% | – | 12% | 0% | 39% | 14% |
| CC(=O)Nc1nc2cnc(Nc3cc(NC(=O)c4cccc(CCC#N)c4)ccc3C)nc2s1 | 3% | 0% | 19% | 0% | 0% | – | 17% | 16% | 32% | 77% |
| COc1cc2ncnc(Nc3ccc4nc(-c5ccccc5)[nH]c4c3)c2cc1OC.Cl [GW282450] | 5% | 6% | 35% | 0% | 0% | – | 0% | 36% | 0% | 1% |
| COC(=O)c1c(-c2ccccc2)c2cc(C(=O)O)ccc2c(=O)n1Cc1ccccc1 | 0% | 0% | 0% | 0% | 31% | – | 19% | 21% | 0% | 24% |
| Fc1cc(Cl)ccc1Nc1ccnc2cc(-c3ccc(CN4CCCCC4)o3)ccc12 [GW560116] | 1% | 17% | 5% | 0% | 0% | – | 0% | 40% | 9% | 36% |
| COc1ccc(CNC(=O)NC2CCN(c3ccnc(Nc4cc(OC)c(OC)c(OC)c4)n3)C2)cc1 (stereo not drawn) [GSK1379748] | 0% | 9% | 13% | 5% | 3% | – | 0% | 26% | 0% | 12% |
| Clc1cc(Cl)cc(Nc2ccnc(Nc3cc(Cl)cc(Cl)c3)n2)c1 [GSK175726] | 20% | 3% | 0% | 2% | 0% | – | 0% | 12% | 40% | 26% |
| COC(=O)c1c(-c2ccccc2)c2cc(OC)ccc2c(=O)n1Cc1ccccc1 | 0% | 1% | 0% | 20% | 0% | – | 7% | 42% | 0% | 36% |
| Cc1cc(-c2ccc3c(c2)CC[C@@H](N[C@@H](C)c2ccccc2)C3)cnc1N.Cl [GW412617] | 4% | 0% | 100% | 1% | 0% | – | 0% | 25% | 0% | 0% |

Source: paper PMC5540273 (PLoS ONE, 2017)
